# DRD3 agonist = agonists of human D3 dopamine receptor; P35462; D3R DiscoveRx beta-arrestin cells, luminescence, 90 min; max activation, %; 410,000 tested, 0.58% active; AID 652048; in the data active = max activation above about 30%
# Target sequence (P35462 whole entry, looked up): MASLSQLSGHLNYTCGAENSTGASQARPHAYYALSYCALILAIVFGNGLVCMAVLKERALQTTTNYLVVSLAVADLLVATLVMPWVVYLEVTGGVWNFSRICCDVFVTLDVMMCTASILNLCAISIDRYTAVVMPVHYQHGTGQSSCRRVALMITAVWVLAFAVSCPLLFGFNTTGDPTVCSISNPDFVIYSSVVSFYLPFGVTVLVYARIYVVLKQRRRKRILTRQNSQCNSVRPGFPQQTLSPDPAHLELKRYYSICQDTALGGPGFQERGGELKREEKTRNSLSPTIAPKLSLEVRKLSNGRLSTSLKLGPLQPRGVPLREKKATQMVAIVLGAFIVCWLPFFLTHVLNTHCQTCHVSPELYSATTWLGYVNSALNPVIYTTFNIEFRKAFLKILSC
#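 Agonist mode: compounds and dopamine controls were applied to plated cells for 90 min at 37 degrees C after an overnight attachment at 1500 cells/well. Luminescent read-out followed 30 - 60 minutes at room temperature with DiscoveRx detection reagent.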
# ATXN2 expr inh = reduces ATXN2 reporter expression in HEK-293 cells; 360,000 tested, 0.72% active; Potency, µM (highest dose often 57 µM), usual class: inhibitors; AID 1745845; HEK-293 ATXN2-luciferase reporter, luminescence, 24 h; note: nearly all actives have a fitted effect of over 55% in size
#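 ATXN2-luciferase reporter cells (luciferase flanked by upstream and downstream ATXN2 gene portions) were treated 24 h at 37 °C with compounds at up to 57 uM. SteadyGlo luminescence gave expression; GF-AFC fluorescence gave viability.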
# Integrin act MD = integrin-mediated muscular dystrophy alleviation activation | 350,000 tested, 0.064% active | AID 624291 | alpha7betagal myoblasts, beta-gal FDG fluorescence, 48 h | Potency, µM (series often up to 38.3 µM), hits mostly activators; note: nearly all actives have a fitted effect of over 60% in size
#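 Alpha7betagal+/- myoblasts (passage 13) were plated 16-24 hr, then exposed to compounds (1:260 dilution of DMSO stock) for 48 hours at 37C. After MPER lysis, β-galactosidase reporter activity was read as FDG fluorescence (ex 480/em 540) after 30 minutes.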
# D3 antag = D3 dopamine receptor (human) antagonism | P35462 | D3R cells, DiscoveRx beta-arrestin luminescence, antagonist mode; stronger effect = lower value | max response, negative = inhibition, % | 360,000 tested, 2.5% active; in the data active = max response below about -50%; inconclusive = no clear call, values can overlap the other calls
#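 Cells expressing the human receptor were seeded at 1500 cells/well, incubated overnight at 37 degrees C in 5% CO2, then exposed to library compounds with dopamine controls for 90 minutes at 37 degrees C before luminescent detection.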
# S2 tox = viability counter-screen for ATXN expression inhibitors; S2 cells (HEK-293 line with an ATXN2-luciferase reporter) viability, CellTiter-Fluor protease fluorescence, 24 h; Potency, µM (highest dose often 56.7 µM), actives largely listed as cytotoxic; 400,000 tested, 0.49% active; AID 651635; note: nearly all actives have a fitted effect of over 40% in size
# IL-1B inflam inh = inflammasome signaling inhibition, IL-1 beta readout; THP-1 LPS/ATP IL-1B secretion, AlphaLISA, 16 h; stronger effect = lower value; activity change, % at 57.5 µM; 360,000 tested, 4.7% active; AID 743279; in the data active = activity change below about -50%; inconclusive = mostly about -30% to -49%
#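 THP-1 cells pretreated 1 hr with compounds (up to 57.5 uM final), then stimulated with LPS (250 ng/mL final) plus ATP (1.25 mM final); secreted IL-1B measured by AlphaLISA after 16 hr, decreased signal indicating inhibition.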
# A number is an active result; n = inactive; u = inconclusive; x = no result given; [ ] = dose if it differs, or a comment. In the library only some 7% were active in any assay of this set; here they are far more common. Unless noted, calls come from the whole dose curve; as a rule, active = well fitted curve in the direction sought with a large enough effect; inconclusive = small, poorly fitted or top-dose-only effect, or another doubt; inactive = no such curve, though single readings can be large; an effect the other way counts as inactive or inconclusive.
SMILES,DRD3 agonist,ATXN2 expr inh,Integrin act MD,D3 antag,S2 tox,IL-1B inflam inh
Clc1ccccc1N1CCNCC1,x,n,x,x,n,x
COc1ccccc1N1CCN(CCc2c[nH]c3cc4c(cc23)OCO4)CC1,n,n,n,-79.2,u,u
Cc1ccccc1NC(=O)Cc1nc(COC(=O)Cc2ccccc2)cs1,n,n,n,n,n,n
COc1ccc(-n2c(O)c(C(C)=NC3CC3)c(=O)[nH]c2=O)cc1,n,n,n,n,u,n
O=C1NC2C(O)C(O)C(O)C(O)C2c2cc3c(c(O)c21)OCO3 (centres undefined),n,n,n,n,u,-102.9
CN1C(CC(O)c2ccccc2)CCCC1CC(O)c1ccccc1 (centres undefined),n,n,x,n,n,n
CC1CCSP(=O)(Oc2ccccc2)O1 (centres undefined),n,n,u,n,n,n
c1ccc(N2[C@@H]3CC[C@H]2c2ccncc2C3)cc1,n,x,x,n,x,u
O=C(NC1CONC1=O)OCC(Cl)(Cl)Cl (centres undefined),n,x,u,n,n,n
CCOC(=O)[C@]12Cc3ccc4ccccc4c3[C@H]1N(Cc1ccccc1)C(=O)c1ccccc12,n,n,x,n,n,-56
O=c1oc2ccccc2c(O)c1[C@H]1c2ccc(O)cc2Oc2c1c(=O)oc1ccccc21,n,x,n,n,u,-91.9
Clc1ccc(C(Cn2ccnc2)OCc2csc3c(Cl)cccc23)c(Cl)c1 (centres undefined),n,22.4µM,x,n,x,-77.8
COC(=O)C1=C(c2cccc(C#N)c2)C[C@@H]2CC[C@H]1N2C(=O)N1CCCC1,n,n,n,n,n,n
CC(=O)OO,n,x,x,x,x,x
CCOC(=O)[C@]12Cc3cc(Cl)ccc3[C@H]1N(C(C)C)C(=O)c1ccccc12,n,5.6µM,x,n,6.3µM,x
COc1ccccc1-n1c(-c2ccccc2F)nc2ccccc2c1=O,n,n,n,n,u,n
COC(=O)[C@@H]1N=C(c2ccc(OC)cc2)O[C@]12C(=O)N(C)c1cccc(Cl)c12,n,n,x,n,n,n
CCOC(=O)[C@]12Cc3cc(Cl)ccc3[C@H]1N(CC(=O)OC)C(=O)c1ccccc12,n,7.1µM,x,n,7.9µM,x
Cc1[nH]c2ccccc2c1CCCNC1CCCCC1,n,n,n,u,n,u
O=C1NC(=O)C2(Cc3ccccc3N3CCCC32)C(=O)N1c1cccc(Cl)c1 (centres undefined),n,n,n,n,n,n
O=C(Cc1cccs1)N1Cc2ccccc2-n2nncc2C1,n,n,n,n,n,n
Cc1ccc2c(c1)c(=O)c1c3n2CCN(CC2CO2)C3CC1 (centres undefined),n,n,n,n,n,n
CCOc1ccc(CNCCc2ccc3c(c2)OCO3)cc1,n,x,n,-86.4,n,n
O=C1NC(=S)N(c2ccccc2F)C(=O)/C1=C\c1cccs1,n,u,n,n,x,-90.5
CCOC(=O)[C@]12Cc3c(cc(OC)c(OC)c3OC)[C@H]1N(CCC(=O)OC)C(=O)c1ccccc12,n,u,x,n,u,-116.3
SMILES,DRD3 agonist,ATXN2 expr inh,Integrin act MD,D3 antag,S2 tox,IL-1B inflam inh
Cn1ncnc2c(=O)n(C)c(=O)nc1-2,n,3.5µM,n,-81,4.5µM,-108
COc1ccc(CN2Cc3cnnn3-c3ccccc3C2c2ccccc2)cc1 (centres undefined),n,n,n,n,n,n
CC1CCN(CC(=O)c2cccc(C(F)(F)F)c2)CC1,n,n,u,n,n,n
CCOC(=O)[C@]12Cc3cc4ccccc4cc3[C@H]1N(Cc1ccccc1)C(=O)c1ccccc12,n,u,x,u,20µM,-110
CC1=C2CCC3C(CCC4=CC(=O)CCC43C)C2CC1 (centres undefined),n,n,n,n,n,n
C=CC(=O)NCNC(=O)C=C,n,n,x,-75.8,n,n
CCOC(=O)C1(CCOc2ccccc2)CCN(Cc2ccc(C)s2)CC1,n,n[11.3 µM],n,-50,u,-96
CC(=O)N(C)CC#CCN1CCC(O)CC1,x,n,x,x,n,x
CN1CC(C(=O)c2ccc(F)cc2)C(c2ccc(F)cc2)C1 (centres undefined),n,n,u,-129,n,u
